Reference: the supplement of paper PMC10849652
Targets with a hit are over-represented here; the source holds about 7,900 in all. About 0.6% of all pairs of compound and target were hits.

Experiments:
Assay in all cases: log2 fold change, soluble protein after heating vs DMSO (PISA); higher = thermal stabilisation; K562 cells, 10 uM, 30 min; active = over 0.2 and 3.5 SD of the protein, either way, in both replicates (recomputed)
[1] = compound: NC(=O)Nc1cc(-c2cccc(F)c2)sc1C(=O)N[C@H]1CCCNC1
In short: (§1)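 K562 cells at 2×10^6 cells/mL were given 10 μM compound for 30 min. Aliquots then went through 3 min of heating across 48°C-58°C, were pooled, and were extracted in PBS with 0.5% NP-40 at 4°C, and the supernatant after 21,000xg for 90 min was quantified by TMTpro 16plex LC-MS/MS with channel sums equalised. Thermal stability relative to control samples, from duplicates, is given as log2 fold change.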

[2] = compound: NC(=O)c1cnc(N[C@@H]2CCCC[C@@H]2N)nc1Nc1cccc(-n2nccn2)c1
In short: as §1

[3] = compound: NC1(c2ccc(-c3nc4ccn5c(=O)[nH]nc5c4cc3-c3ccccc3)cc2)CCC1
In short: as §1

[4] = compound: NCC(=O)Nc1ccc(-n2nc(C(F)(F)F)cc2-c2ccc3c(ccc4ccccc43)c2)cc1
In short: as §1

entinostat = compound: Nc1ccccc1NC(=O)c1ccc(CNC(=O)OCc2cccnc2)cc1 [entinostat]
In short: as §1

vorinostat = compound: O=C(CCCCCCC(=O)Nc1ccccc1)NO [vorinostat]
In short: as §1

citarinostat = compound: O=C(CCCCCCNC(=O)c1cnc(N(c2ccccc2)c2ccccc2Cl)nc1)NO [citarinostat]
In short: as §1

silmitasertib = compound: O=C(O)c1ccc2c(c1)nc(Nc1cccc(Cl)c1)c1ccncc12 [silmitasertib]
In short: as §1

[5] = compound: O=C1NC(=O)C(c2cnc3ccccn23)=C1c1cn2c3c(cc(F)cc13)CN(C(=O)N1CCCCC1)CC2
In short: as §1

[6] = compound: c1cc(OCCN2CCCCC2)cc(-c2n[nH]c3ccc(-c4nnc[nH]4)cc23)c1
In short: as §1

Measured: log2 fold change

GTF2E1 (UniProt P29083)
inactive: [1] -0.038 | [2] -0.118 | [3] -0.122 | [4] -0.198 | entinostat 0.054 | vorinostat 0.095 | citarinostat 0.073 | silmitasertib 0.06 | [5] -0.134 | [6] -0.124

HNRNPH1 (UniProt P31943)
Sequence of UniProt P31943 (P31943 whole entry, looked up): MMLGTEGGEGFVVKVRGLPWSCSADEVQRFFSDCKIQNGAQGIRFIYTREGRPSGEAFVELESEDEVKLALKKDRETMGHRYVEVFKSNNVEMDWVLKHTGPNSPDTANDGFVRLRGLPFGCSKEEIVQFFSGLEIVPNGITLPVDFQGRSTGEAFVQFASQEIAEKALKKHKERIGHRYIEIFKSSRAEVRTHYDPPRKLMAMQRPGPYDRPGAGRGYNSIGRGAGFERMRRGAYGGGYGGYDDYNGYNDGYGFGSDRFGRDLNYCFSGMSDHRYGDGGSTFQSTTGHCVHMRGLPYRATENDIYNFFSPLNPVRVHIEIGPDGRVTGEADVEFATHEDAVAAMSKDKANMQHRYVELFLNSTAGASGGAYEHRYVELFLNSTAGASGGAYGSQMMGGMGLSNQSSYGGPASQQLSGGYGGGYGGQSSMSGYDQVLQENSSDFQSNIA
inactive: [1] 0.052 | [2] -0.023 | [3] -0.075 | [4] -0.059 | entinostat 0.118 | vorinostat 0.168 | citarinostat 0.09 | silmitasertib 0.024 | [5] -0.105 | [6] -0.074

GSR (UniProt P00390)
Sequence of UniProt P00390 (P00390 whole entry, looked up): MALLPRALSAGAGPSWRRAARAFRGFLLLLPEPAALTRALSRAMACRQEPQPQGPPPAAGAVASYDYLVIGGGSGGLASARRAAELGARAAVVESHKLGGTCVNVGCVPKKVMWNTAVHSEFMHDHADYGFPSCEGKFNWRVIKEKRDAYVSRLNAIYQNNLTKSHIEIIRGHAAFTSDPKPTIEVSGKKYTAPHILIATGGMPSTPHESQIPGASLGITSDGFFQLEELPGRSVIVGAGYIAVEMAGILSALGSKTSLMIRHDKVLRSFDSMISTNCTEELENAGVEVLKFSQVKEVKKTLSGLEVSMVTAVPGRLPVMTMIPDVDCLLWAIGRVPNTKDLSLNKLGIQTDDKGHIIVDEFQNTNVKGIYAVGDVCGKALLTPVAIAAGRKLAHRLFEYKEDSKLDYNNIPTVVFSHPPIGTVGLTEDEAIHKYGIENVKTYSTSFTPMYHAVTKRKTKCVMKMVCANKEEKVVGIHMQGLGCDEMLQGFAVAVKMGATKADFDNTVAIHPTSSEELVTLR
inactive: [1] 0.008 | [2] -0.046 | [3] 0 | [4] -0.03 | entinostat -0.011 | vorinostat 0.019 | citarinostat 0.028 | silmitasertib -0.027 | [5] -0.023 | [6] 0.018

IDI1 isoform 2 (UniProt Q13907)
inactive: [1] -0.062 | [2] 0.01 | [3] -0.038 | [4] 0.024 | entinostat -0.03 | vorinostat 0.008 | citarinostat -0.017 | silmitasertib 0.078 | [5] -0.066 | [6] 0.035

GEMIN6 (UniProt Q8WXD5)
inactive: [1] 0.066 | [2] 0.015 | [3] -0.108 | [4] 0.099 | entinostat -0.005 | vorinostat -0.04 | citarinostat -0.12 | silmitasertib 0.015 | [5] -0.139 | [6] -0.106

FBXO3 (UniProt Q9UK99)
Sequence of UniProt Q9UK99 (Q9UK99 whole entry, looked up): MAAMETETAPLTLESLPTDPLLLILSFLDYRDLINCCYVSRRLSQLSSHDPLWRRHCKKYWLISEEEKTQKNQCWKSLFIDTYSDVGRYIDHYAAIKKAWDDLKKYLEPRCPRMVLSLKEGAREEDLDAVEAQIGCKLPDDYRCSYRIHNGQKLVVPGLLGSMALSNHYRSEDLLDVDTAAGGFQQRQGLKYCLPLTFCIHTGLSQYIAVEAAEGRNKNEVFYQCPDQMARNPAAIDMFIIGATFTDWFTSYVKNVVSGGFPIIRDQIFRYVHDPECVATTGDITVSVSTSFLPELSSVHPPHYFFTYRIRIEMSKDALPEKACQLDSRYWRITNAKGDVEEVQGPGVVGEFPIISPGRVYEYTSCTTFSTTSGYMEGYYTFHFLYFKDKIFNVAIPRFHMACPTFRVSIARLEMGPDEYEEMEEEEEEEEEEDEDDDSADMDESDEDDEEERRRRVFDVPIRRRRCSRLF
inactive: [1] -0.034 | [2] -0.013 | [3] -0.202 | [4] -0.013 | entinostat -0.039 | vorinostat 0.011 | citarinostat 0.016 | silmitasertib -0.003 | [5] 0.001 | [6] -0.12

GPKOW (UniProt Q92917)
Sequence of UniProt Q92917 (Q92917 whole entry, looked up): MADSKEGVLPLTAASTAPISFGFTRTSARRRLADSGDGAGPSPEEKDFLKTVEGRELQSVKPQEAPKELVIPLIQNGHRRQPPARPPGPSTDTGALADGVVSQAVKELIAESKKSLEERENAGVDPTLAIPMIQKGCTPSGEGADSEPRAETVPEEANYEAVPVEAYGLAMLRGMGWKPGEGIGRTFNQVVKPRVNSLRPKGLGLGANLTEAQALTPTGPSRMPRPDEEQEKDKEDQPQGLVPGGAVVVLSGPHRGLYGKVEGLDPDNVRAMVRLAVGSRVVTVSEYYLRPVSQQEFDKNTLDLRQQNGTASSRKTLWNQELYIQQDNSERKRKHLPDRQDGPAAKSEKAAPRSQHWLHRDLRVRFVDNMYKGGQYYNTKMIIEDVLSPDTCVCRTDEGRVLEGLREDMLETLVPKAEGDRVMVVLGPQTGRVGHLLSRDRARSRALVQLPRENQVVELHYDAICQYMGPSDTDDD
inactive: [1] -0.014 | [2] 0 | [3] -0.096 | [4] -0.216 | entinostat 0.042 | vorinostat 0.122 | citarinostat 0.048 | silmitasertib -0.078 | [5] -0.061 | [6] -0.01

HSPA8 (UniProt P11142)
inactive: [1] -0.006 | [2] 0.011 | [3] 0.018 | [4] 0.012 | entinostat -0.009 | vorinostat -0.01 | citarinostat -0.026 | silmitasertib -0.015 | [5] 0.003 | [6] -0.034

HADHA (UniProt P40939)
active: [5] 1.01
inactive: [1] -0.035 | [2] 0.033 | [3] 0.131 | [4] 0.125 | entinostat 0.045 | vorinostat -0.059 | citarinostat 0.018 | silmitasertib -0.1 | [6] -0.007

FECH isoform 2 (UniProt P22830)
Sequence of UniProt P22830 (P22830 whole entry, looked up): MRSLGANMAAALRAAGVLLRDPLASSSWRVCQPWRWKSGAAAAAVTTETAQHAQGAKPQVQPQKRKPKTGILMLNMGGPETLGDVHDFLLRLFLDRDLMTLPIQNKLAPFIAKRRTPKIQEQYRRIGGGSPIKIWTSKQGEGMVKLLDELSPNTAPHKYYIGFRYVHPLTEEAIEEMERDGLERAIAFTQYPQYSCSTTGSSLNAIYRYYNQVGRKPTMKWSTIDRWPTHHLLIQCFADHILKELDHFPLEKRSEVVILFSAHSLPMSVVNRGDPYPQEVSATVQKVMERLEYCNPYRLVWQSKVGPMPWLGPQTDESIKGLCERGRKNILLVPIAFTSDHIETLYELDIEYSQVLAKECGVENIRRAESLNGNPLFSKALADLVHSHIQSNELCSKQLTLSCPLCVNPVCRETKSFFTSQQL
inactive: [1] -0.031 | [2] 0.171 | [3] 0.288 | [4] 0.021 | entinostat -0.01 | vorinostat -0.228 | citarinostat -0.031 | silmitasertib -0.035 | [5] 0 | [6] 0.38

FOXO3 (UniProt O43524)
inactive: [1] -0.395 | [2] -0.089 | [3] -0.025 | [4] -0.072 | entinostat -0.063 | vorinostat 0.222 | citarinostat 0.002 | silmitasertib -0.136 | [5] -0.046 | [6] 0.035

GAPVD1 isoform 6 (UniProt Q14C86)
inactive: [1] 0.009 | [2] -0.077 | [3] -0.139 | [4] -0.073 | entinostat 0.049 | vorinostat 0.063 | citarinostat 0.087 | silmitasertib 0.124 | [5] 0.003 | [6] -0.048

FIS1 (UniProt Q9Y3D6)
inactive: [1] -0.013 | [2] 0.075 | [3] 0.002 | [4] 0.133 | entinostat -0.004 | vorinostat -0.027 | citarinostat 0.051 | silmitasertib -0.017 | [5] -0.03 | [6] -0.006

GAB2 (UniProt Q9UQC2)
Sequence of UniProt Q9UQC2 (Q9UQC2 whole entry, looked up): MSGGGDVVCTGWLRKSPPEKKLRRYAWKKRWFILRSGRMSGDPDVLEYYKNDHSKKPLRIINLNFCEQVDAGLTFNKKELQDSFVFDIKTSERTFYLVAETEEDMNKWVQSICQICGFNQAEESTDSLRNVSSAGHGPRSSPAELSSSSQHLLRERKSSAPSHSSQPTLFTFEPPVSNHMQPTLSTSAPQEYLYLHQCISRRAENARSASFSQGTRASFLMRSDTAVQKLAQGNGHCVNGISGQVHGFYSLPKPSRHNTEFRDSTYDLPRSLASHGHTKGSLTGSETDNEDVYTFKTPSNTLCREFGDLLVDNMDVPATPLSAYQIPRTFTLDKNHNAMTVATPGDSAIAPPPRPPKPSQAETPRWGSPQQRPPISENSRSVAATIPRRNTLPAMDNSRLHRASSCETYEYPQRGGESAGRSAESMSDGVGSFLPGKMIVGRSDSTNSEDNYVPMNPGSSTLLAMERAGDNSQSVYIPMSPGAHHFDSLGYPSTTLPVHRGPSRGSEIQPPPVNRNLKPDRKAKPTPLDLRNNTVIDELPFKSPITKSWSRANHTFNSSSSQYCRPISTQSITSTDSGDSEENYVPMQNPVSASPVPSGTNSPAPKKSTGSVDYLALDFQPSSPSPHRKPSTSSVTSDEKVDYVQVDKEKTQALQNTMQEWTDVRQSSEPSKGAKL
inactive: [1] -0.087 | [2] -0.268 | [3] -0.081 | [4] 0.018 | entinostat 0.127 | vorinostat 0.151 | citarinostat 0.182 | silmitasertib -0.175 | [5] -0.095 | [6] -0.21

GCLM (UniProt P48507)
Sequence of UniProt P48507 (P48507 whole entry, looked up): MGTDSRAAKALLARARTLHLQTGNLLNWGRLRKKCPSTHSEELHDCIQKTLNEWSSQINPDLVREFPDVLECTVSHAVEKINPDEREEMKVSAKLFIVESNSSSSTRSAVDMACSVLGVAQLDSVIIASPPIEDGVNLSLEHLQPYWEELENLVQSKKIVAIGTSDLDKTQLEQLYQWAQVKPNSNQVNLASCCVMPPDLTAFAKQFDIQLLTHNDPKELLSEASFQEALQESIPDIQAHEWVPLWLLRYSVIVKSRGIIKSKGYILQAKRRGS
inactive: [1] -0.028 | [2] 0.073 | [3] -0.088 | [4] -0.075 | entinostat 0.093 | vorinostat 0.051 | citarinostat 0.074 | silmitasertib 0.077 | [5] -0.022 | [6] -0.004

FDXR isoform 7 (UniProt P22570)
Sequence of UniProt P22570 (P22570 whole entry, looked up): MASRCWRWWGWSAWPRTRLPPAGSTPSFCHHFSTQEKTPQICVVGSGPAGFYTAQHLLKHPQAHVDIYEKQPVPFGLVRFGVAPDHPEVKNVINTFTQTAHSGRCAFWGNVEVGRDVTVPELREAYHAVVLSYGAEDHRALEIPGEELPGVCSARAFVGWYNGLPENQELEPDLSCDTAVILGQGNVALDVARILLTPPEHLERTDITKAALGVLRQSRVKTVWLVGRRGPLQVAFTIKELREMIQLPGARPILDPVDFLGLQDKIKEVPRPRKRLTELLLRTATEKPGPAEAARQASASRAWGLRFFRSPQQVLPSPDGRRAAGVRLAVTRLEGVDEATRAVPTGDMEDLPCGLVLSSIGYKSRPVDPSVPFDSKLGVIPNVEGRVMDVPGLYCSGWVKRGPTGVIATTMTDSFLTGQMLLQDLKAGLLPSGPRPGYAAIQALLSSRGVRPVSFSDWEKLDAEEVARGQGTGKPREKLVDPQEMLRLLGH
inactive: [1] -0.03 | [2] -0.044 | [3] -0.083 | [4] -0.082 | entinostat -0.006 | vorinostat 0.084 | citarinostat 0.031 | silmitasertib -0.034 | [5] -0.197 | [6] -0.11

FAM91A1 (UniProt Q658Y4)
inactive: [1] -0.009 | [2] -0.061 | [3] -0.08 | [4] -0.042 | entinostat -0.003 | vorinostat 0.004 | citarinostat -0.003 | silmitasertib 0.073 | [5] -0.346 | [6] -0.084

HAT1 (UniProt O14929)
inactive: [1] 0.002 | [2] 0.006 | [3] -0.076 | [4] 0.01 | entinostat 0.053 | vorinostat 0.001 | citarinostat 0.071 | silmitasertib 0.052 | [5] -0.055 | [6] -0.016

HIP1R (UniProt O75146)
inactive: [1] -0.032 | [2] -0.001 | [3] -0.138 | [4] 0.014 | entinostat 0.027 | vorinostat 0.069 | citarinostat 0.022 | silmitasertib 0 | [5] -0.024 | [6] -0.005

GNB2 (UniProt P62879)
inactive: [1] -0.073 | [2] -0.012 | [3] 0.022 | [4] -0.014 | entinostat -0.037 | vorinostat -0.047 | citarinostat -0.01 | silmitasertib 0.028 | [5] -0.075 | [6] -0.049

HOMER1 (UniProt Q86YM7)
inactive: [1] 0.058 | [2] 0.007 | [3] -0.014 | [4] 0.032 | entinostat 0.049 | vorinostat 0.059 | citarinostat 0.013 | silmitasertib 0.119 | [5] 0.013 | [6] 0.024

HBQ1 (UniProt P09105)
inactive: [1] 0.058 | [2] -0.048 | [3] -0.043 | [4] 0.006 | entinostat 0.014 | vorinostat -0.05 | citarinostat 0.032 | silmitasertib -0.047 | [5] -0.119 | [6] 0.021

GYS1 (UniProt P13807)
inactive: [1] -0.05 | [2] -0.027 | [3] 0.05 | [4] 0.091 | entinostat -0.077 | vorinostat -0.125 | citarinostat -0.103 | silmitasertib 0.05 | [5] -0.002 | [6] -0.301

IDH3A (UniProt P50213)
Sequence of UniProt P50213 (P50213 whole entry, looked up): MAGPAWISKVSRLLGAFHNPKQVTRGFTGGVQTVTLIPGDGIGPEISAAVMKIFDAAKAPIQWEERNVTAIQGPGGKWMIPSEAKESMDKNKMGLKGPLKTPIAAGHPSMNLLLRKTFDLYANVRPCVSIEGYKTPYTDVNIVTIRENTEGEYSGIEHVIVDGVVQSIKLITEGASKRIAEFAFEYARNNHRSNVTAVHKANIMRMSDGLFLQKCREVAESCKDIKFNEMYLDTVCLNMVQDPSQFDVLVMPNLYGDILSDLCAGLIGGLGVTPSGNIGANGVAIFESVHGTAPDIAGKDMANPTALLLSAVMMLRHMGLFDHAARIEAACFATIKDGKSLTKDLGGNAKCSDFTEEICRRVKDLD
inactive: [1] 0 | [2] -0.033 | [3] -0.062 | [4] -0.005 | entinostat -0.025 | vorinostat -0.029 | citarinostat 0.023 | silmitasertib -0.034 | [5] -0.021 | [6] 0.011

HDAC6 (UniProt Q9UBN7)
inactive: [1] 0.002 | [2] -0.04 | [3] 0.054 | [4] 0.001 | entinostat -0.053 | silmitasertib 0.009 | [5] 0.004 | [6] 0.064
active: vorinostat 0.86 | citarinostat 0.747

GID4 (UniProt Q8IVV7)
inactive: [1] -0.165 | [2] -0.03 | [3] -0.032 | [4] -0.146 | vorinostat -0.074 | citarinostat 0.006 | silmitasertib 0.118 | [5] -0.017 | [6] -0.052
active: entinostat 0.289

GSK3B isoform 2 (UniProt P49841)
active: [5] 0.29
inactive: [1] -0.027 | [2] -0.06 | [3] -0.055 | [4] -0.028 | entinostat 0.005 | vorinostat 0.023 | citarinostat 0.047 | silmitasertib 0.012

HEXB (UniProt P07686)
inactive: [1] 0.003 | [2] -0.051 | [3] -0.145 | [4] -0.034 | entinostat 0.004 | vorinostat -0.042 | citarinostat 0.033 | silmitasertib 0.007 | [5] -0.034 | [6] -0.003

GALC (UniProt P54803)
Sequence of UniProt P54803 (P54803 whole entry, looked up): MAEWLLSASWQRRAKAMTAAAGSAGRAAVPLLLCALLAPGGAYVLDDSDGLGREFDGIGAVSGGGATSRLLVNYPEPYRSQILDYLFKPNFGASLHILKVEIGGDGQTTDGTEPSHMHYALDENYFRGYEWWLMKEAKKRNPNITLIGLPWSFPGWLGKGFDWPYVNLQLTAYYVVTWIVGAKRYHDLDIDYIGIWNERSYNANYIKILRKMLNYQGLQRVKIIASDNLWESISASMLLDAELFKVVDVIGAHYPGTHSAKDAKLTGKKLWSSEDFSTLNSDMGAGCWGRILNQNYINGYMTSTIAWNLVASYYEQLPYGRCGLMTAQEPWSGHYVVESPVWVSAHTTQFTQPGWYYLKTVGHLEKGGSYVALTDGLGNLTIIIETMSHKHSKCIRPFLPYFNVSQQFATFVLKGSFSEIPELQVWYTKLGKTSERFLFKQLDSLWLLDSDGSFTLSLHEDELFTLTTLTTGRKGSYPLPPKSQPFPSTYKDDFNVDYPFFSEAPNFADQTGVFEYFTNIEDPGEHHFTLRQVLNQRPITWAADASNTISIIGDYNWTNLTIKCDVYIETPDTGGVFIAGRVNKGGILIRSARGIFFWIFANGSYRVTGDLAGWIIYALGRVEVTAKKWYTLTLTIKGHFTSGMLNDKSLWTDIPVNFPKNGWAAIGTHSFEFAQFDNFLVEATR
inactive: [1] 0.015 | [2] 0.016 | [3] -0.165 | [4] 0.001 | entinostat -0.012 | vorinostat -0.138 | citarinostat 0.017 | silmitasertib 0.042 | [5] 0 | [6] 0.096

GLUD2 (UniProt P49448)
inactive: [1] -0.086 | [2] -0.03 | [3] -0.006 | [4] 0.027 | entinostat -0.053 | vorinostat -0.051 | citarinostat -0.07 | silmitasertib -0.136 | [5] -0.008 | [6] -0.017
